Test results published in PubChem BioAssay AID1159580 (chemical genetic matrix, 2015).
Screen size: about 5,500 compounds; about 2,000 (36%) were called active. About 18% were inconclusive and are not listed. Rule as the data show it: active = normalized growth mostly below about 0.91 (no sharp cut-off); inconclusive = no clear call, values can overlap the other calls; inactive = mostly above about 0.92. Some of the results follow.

Experiment: chemical genetic growth profiling, strain panel (AID 1159580);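 also: tested at 20 µM; growth read once vehicle control cultures reached saturation at 30 °C; 1 = growth at the plate median or of vehicle wells; lower values mean less growth of the strain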
Details: growth OD

Measured: normalized growth

C=C/C(C)=C\CC1C(C)(O)CCC2C(C)(C)CCCC21C (stereo unspecified)
inactive: S. cerevisiae deletion strains, locus YKL068W, hits give low values 0.963 | S. cerevisiae deletion strains, locus YOL012C, strain htz1 0.258 | S. cerevisiae deletion strains, locus YPR141C, strain kar3, hits give low values 0.958
active: S. cerevisiae deletion strains, locus YAL013W, strain DEP1, hits give low values 0.143 | S. cerevisiae deletion strains, locus YBR021W, strain FUR4, hits give low values 0.64 | S. cerevisiae deletion strains, locus YBR229C, strain ROT2, hits give low values 0.316 | S. cerevisiae deletion strains, locus YCL029C, strain bik1, hits give low values 0.612 | S. cerevisiae deletion strains, locus YDL035C, strain GPR1, hits give low values 0.139 | S. cerevisiae deletion strains, locus YDL074C, strain BRE1, hits give low values 0.172 | S. cerevisiae deletion strains, locus YDL101C, strain DUN1, hits give low values 0.0723 | S. cerevisiae deletion strains, locus YDL134C, strain PPH21, hits give low values 0.0532 | S. cerevisiae deletion strains, locus YDL185W, strain tfp1, hits give low values 0.842 | S. cerevisiae deletion strains, locus YDL192W, strain arf1, hits give low values 0.0743 | S. cerevisiae deletion strains, locus YDR101C, strain arx1, hits give low values 0.429 | S. cerevisiae deletion strains, locus YDR150W, strain NUM1, hits give low values 0.289 | S. cerevisiae deletion strains, locus YDR162C, strain NBP2, hits give low values 0.0609 | S. cerevisiae deletion strains, locus YDR318W, strain mcm21, hits give low values 0.074 | S. cerevisiae deletion strains, locus YDR388W, hits give low values 0.121 | S. cerevisiae deletion strains, locus YDR502C, strain sam2, hits give low values 0.155 | S. cerevisiae deletion strains, locus YEL061C, strain CIN8, hits give low values 0.154 | S. cerevisiae deletion strains, locus YER110C, hits give low values 0.118 | S. cerevisiae deletion strains, locus YER155C, strain BEM2, hits give low values 0.237 | S. cerevisiae deletion strains, locus YER167W, strain BCK2, hits give low values 0.0638 | S. cerevisiae deletion strains, locus YGL078C, strain dbp3, hits give low values 0.626 | S. cerevisiae deletion strains, locus YGL086W, strain mad1, hits give low values 0.105 | S. cerevisiae deletion strains, locus YGL248W, strain PDE1, hits give low values 0.0559 | S. cerevisiae deletion strains, locus YGR078C, strain PAC10, hits give low values 0.0661 | S. cerevisiae deletion strains, locus YGR135W, strain pre9, hits give low values 0.115 | S. cerevisiae deletion strains, locus YGR229C, strain SMI1, hits give low values 0.0733 | S. cerevisiae deletion strains, locus YGR252W, strain gcn5, hits give low values 0.255 | S. cerevisiae deletion strains, locus YHR030C, strain SLT2, hits give low values 0.056 | S. cerevisiae deletion strains, locus YHR079C, strain IRE1 (second series), hits give low values 0.504 | S. cerevisiae deletion strains, locus YHR094C, strain hxt1, hits give low values 0.099 | S. cerevisiae deletion strains, locus YHR129C, strain ARP1, hits give low values 0.159 | S. cerevisiae deletion strains, locus YHR200W, strain rpn10, hits give low values 0.247 | S. cerevisiae deletion strains, locus YIL066C, strain RNR3, hits give low values 0.0635 | S. cerevisiae deletion strains, locus YIL073C, strain SPO22, hits give low values 0.12 | S. cerevisiae deletion strains, locus YIL125W, strain kgd1, hits give low values 0.128 | S. cerevisiae deletion strains, locus YIR030C, strain dcg1, hits give low values 0.136 | S. cerevisiae deletion strains, locus YJL095W, strain BCK1, hits give low values 0.0688 | S. cerevisiae deletion strains, locus YJL134W, strain LCB3, hits give low values 0.057 | S. cerevisiae deletion strains, locus YJL168C, strain set2, hits give low values 0.203 | S. cerevisiae deletion strains, locus YJL187C, strain SWE1 (second series), hits give low values 0.39 | S. cerevisiae deletion strains, locus YJR043C, strain POL32, hits give low values 0.258 | S. cerevisiae deletion strains, locus YJR075W, strain HOC1, hits give low values 0.1 | S. cerevisiae deletion strains, locus YKL009W, strain mrt4, hits give low values 0.833 | S. cerevisiae deletion strains, locus YKL085W, strain MDH1 (second series), hits give low values 0.0898 | S. cerevisiae deletion strains, locus YKL085W, strain MDH1, hits give low values 0.0898 | S. cerevisiae deletion strains, locus YKL190W, strain CNB1, hits give low values 0.0889 | S. cerevisiae deletion strains, locus YKR001C, strain vps1, hits give low values 0.0677 | S. cerevisiae deletion strains, locus YLR039C, strain RIC1, hits give low values 0.111 | S. cerevisiae deletion strains, locus YLR058C, strain SHM2, hits give low values 0.0878 | S. cerevisiae deletion strains, locus YLR102C, strain apc9, hits give low values 0.186 | S. cerevisiae deletion strains, locus YLR262C, strain YPT6, hits give low values 0.121 | S. cerevisiae deletion strains, locus YLR268W, strain sec22, hits give low values 0.0849 | S. cerevisiae deletion strains, locus YLR330W, strain CHS5, hits give low values 0.057 | S. cerevisiae deletion strains, locus YLR342W, strain FKS1 (second series), hits give low values 0.0927 | S. cerevisiae deletion strains, locus YLR371W, strain rom2, hits give low values 0.0695 | S. cerevisiae deletion strains, locus YLR418C, strain cdc73, hits give low values 0.107 | S. cerevisiae deletion strains, locus YML016C, strain PPZ1, hits give low values 0.0581 | S. cerevisiae deletion strains, locus YML032C, strain rad52, hits give low values 0.621 | S. cerevisiae deletion strains, locus YML124C, strain tub3, hits give low values 0.184 | S. cerevisiae deletion strains, locus YMR078C, strain ctf18, hits give low values 0.0993 | S. cerevisiae deletion strains, locus YMR223W, strain ubp8, hits give low values 0.0709 | S. cerevisiae deletion strains, locus YMR263W, strain SAP30, hits give low values 0.153 | S. cerevisiae deletion strains, locus YMR307W, strain GAS1, hits give low values 0.127 | S. cerevisiae deletion strains, locus YNL067W, strain RPL9B, hits give low values 0.421 | S. cerevisiae deletion strains, locus YNL128W, strain TEP1, hits give low values 0.0735 | S. cerevisiae deletion strains, locus YNL153C, strain GIM3, hits give low values 0.215 | S. cerevisiae deletion strains, locus YNL233W, strain BNI4, hits give low values 0.0602 | S. cerevisiae deletion strains, locus YNL250W, strain rad50, hits give low values 0.894 | S. cerevisiae deletion strains, locus YNL271C, strain bni1, hits give low values 0.336 | S. cerevisiae deletion strains, locus YNL298W, strain CLA4, hits give low values 0.611 | S. cerevisiae deletion strains, locus YNL307C, strain MCK1, hits give low values 0.072 | S. cerevisiae deletion strains, locus YNL322C, strain KRE1, hits give low values 0.169 | S. cerevisiae deletion strains, locus YNR052C, strain pop2, hits give low values 0.527 | S. cerevisiae deletion strains, locus YOL006C, strain TOP1, hits give low values 0.128 | S. cerevisiae deletion strains, locus YOL147C, strain pex11, hits give low values 0.152 | S. cerevisiae deletion strains, locus YOR061W, strain CKA2, hits give low values 0.05 | S. cerevisiae deletion strains, locus YOR069W, strain VPS5, hits give low values 0.078 | S. cerevisiae deletion strains, locus YOR136W, strain idh2, hits give low values 0.101 | S. cerevisiae deletion strains, locus YOR144C, strain elg1, hits give low values 0.423 | S. cerevisiae deletion strains, locus YOR184W, strain ser1, hits give low values 0.0788 | S. cerevisiae deletion strains, locus YOR316C, strain cot1, hits give low values 0.113 | S. cerevisiae deletion strains, locus YPL055C, strain LGE1, hits give low values 0.201 | S. cerevisiae deletion strains, locus YPL241C, strain CIN2, hits give low values 0.358 | S. cerevisiae deletion strains, locus YPR119W, strain clb2, hits give low values 0.079 | S. cerevisiae deletion strains, locus YPR163C, strain tif3, hits give low values 0.0854 | S. cerevisiae deletion strains, locus YPR167C, strain met16, hits give low values 0.067 | S. cerevisiae deletion strains, strain wtn01, hits give low values 0.0803 | S. cerevisiae strains, strain wild type, hits give low values 0.125
